# Data from PubChem BioAssay (NCI).
# About 83,000 compounds went through this panel and 20% of them were active in at least one assay; those are over-represented in the sample as a whole.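 Single-dose data. Exposure time 48 hours. Values below 10 considered active.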 A number with no mark means an inactive call. Active and inactive are the calls of the source.
# System: TK-10 renal
# Assay: NCI-60 one-dose screen, 48 h (100 = growth as untreated, 0 = no growth, -100 = all killed)
# Details: 10 µM unless noted
row,Structure (SMILES),growth
1,O=C(Nn1c(NCC(=O)N2c3ccccc3Sc3ccccc32)nnc1-c1ccc(O)cc1)c1ccccc1,104%
2,N#C/C(=C\c1cccc2cnccc12)n1nnc2cccc(F)c21,34.4%
3,O=C(S)CNC(=O)c1ccccc1,91.6%
4,CN(C)c1ccc2nc3ccc(=[N+](C)C)c([N+](=O)[O-])c-3sc2c1,71.3%
5,O=C1c2ccccc2NC(n2sc3ccccc3c2=O)N1c1ccccc1 (stereo unspecified),109%
6,Cc1nc2ccccc2c(/C=C/c2ccccc2)c1C(=O)/C=C/c1ccc(C(F)(F)F)cc1,-51.2% (active)
7,CCOC(=O)c1nc(Nc2ccc(C(C)=O)cc2)sc1C,97.9%
8,Oc1ccc(Cl)cc1Cc1cc(Cl)cc(Cl)c1O,79.5%
9,COc1nc2ccc(C)cc2cc1-c1nc2c(cnn2-c2ccc(Br)cc2)c(=O)[nH]1,77.3%
10,CC(=O)OC[C@H]1OC(Sc2sc(C(=O)c3ccc(Cl)cc3)c(N)c2-c2nc3ccccc3s2)[C@H](OC(C)=O)[C@@H](OC(C)=O)[C@@H]1OC(C)=O (stereo partly specified),134%
11,O=C1NC(=O)C(Cn2cnc3ccccc32)N1 (stereo unspecified),99.6%
12,COc1cc(/C=C/C(=O)/C=C/c2cc(OC)c3c(c2OC)OCO3)c(OC)c2c1OCO2,12.9%
13,COc1c(B(O)O)cc(C)cc1-c1nc2ccc3[nH]ncc3c2c2c1CCCC2,19.7%
14,CCCCCCN(CCCCCC)c1ccc(/C=C2/SC(=O)NC2=O)c(C)c1,108%
15,COC(=O)c1ccc2[nH]c(O)c(C(=Nc3ccc(N(C)C(=O)CN4CCN(C)CC4)cc3)c3ccccc3)c2c1,51.6%
16,CCOC(=O)CC1C(COC(=O)NC)OC(n2cnc3c(NC(=O)Nc4ccccc4)ncnc32)C1O[Si](C)(C)C(C)(C)C (stereo unspecified),87.7%
17,CN1C(=O)N(C)C2Nn3c(s/c(=C\c4ccccc4)c3=O)=NC21 (stereo unspecified),115%
18,COc1cc(C(=O)c2cc(C)c3[nH]c4ccc(C)cc4c3c2C)cc(OC)c1OC,87.5%
19,CC(=O)N1CCN(c2ccc(OCC3CO[C@](Cn4ccnc4)(c4ccc(Cl)cc4Cl)O3)cc2)CC1 (stereo partly specified),101%

row,Structure (SMILES),growth
1,CN1CCN(Cc2ccc(NC(=O)c3cncc(C#Cc4cnccc4C#N)c3)cc2C(F)(F)F)CC1,108%
2,CCOC(=O)/C(C#N)=C\Nc1ccc2ncnc(Nc3ccc(Cl)cc3Cl)c2c1,44.2%
3,Cn1cc(C(=O)c2nc(-c3cn(C)c4ccc(F)cc34)no2)c2cc(F)ccc21,108%
4,c1cc(-c2nnc(SSc3ncnc4nc[nH]c34)o2)ccn1,17%
5,CN(C)CC#Cc1ccc2ncc(C#N)c(Nc3ccc(F)c(Cl)c3)c2c1,27.1%
6,C#Cc1cccc(NC(=O)Nc2ccccc2NC(=O)CCl)c1,-27.8% [8.25 µM] (active)
7,COc1ccc2c(c1OC)C(=O)O[C@H]2[C@H]1c2c(cc3c(c2OC)OCO3)CCN1C,122%
8,Cc1ccc2c(-c3cc(-c4ccccc4)nc(N)c3C#N)cc(=O)oc2c1,101%
9,C[C@]12CC[C@@H]3c4cc(OC(F)F)c(OS(N)(=O)=O)cc4CC[C@H]3[C@@H]1CC[C@@H]2O,94.2%
10,CC(=O)Oc1ccccc1C(=O)N=C1[Se]CCCN1C(=O)c1ccccc1OC(C)=O,6.56% (active)
11,N#Cc1c(-c2ccc(Cl)cc2)nc2c(c(-c3ccccc3)nn2-c2ccccc2)c1-c1ccc(O)cc1,17.2%
12,CC(=O)c1ccc(Nc2nc(C(C)=O)c(C)s2)cc1,112%
13,O=C(CCCCCCSc1nc(-c2ccccc2)cc(-c2ccccc2)n1)NO,27.2%
14,Cc1cc(Cl)ccc1NS(=O)(=O)c1ccc(-c2cnc(C3CC3)o2)cc1,66.9%
15,Brc1ccc2[nH]cc(-c3nc(-c4c[nH]c5ccncc45)cs3)c2c1,-53% (active)
16,COc1cc(C(=O)/C=C/c2c(Cl)nc3sccn23)cc(OC)c1OC,106%
17,N/C(=N\c1nc2ccccc2s1)NC(=O)Nc1cccc2ccccc12,55%
18,NC1CCN(c2nc(Nc3cccc(C(F)(F)F)c3)c3c(=O)[nH]ccc3n2)CC1,-26.9% (active)
19,COc1ccc(/C=N/Nc2cc(=O)[nH]c3ccc(Cl)cc23)cc1,12.5%

# System: ACHN renal
# Assay: as above
# Details: 10 µM unless noted
row,Structure (SMILES),growth
1,O=C(Nn1c(NCC(=O)N2c3ccccc3Sc3ccccc32)nnc1-c1ccc(O)cc1)c1ccccc1,98.8%
2,N#C/C(=C\c1cccc2cnccc12)n1nnc2cccc(F)c21,16.9%
3,O=C(S)CNC(=O)c1ccccc1,103%
4,CN(C)c1ccc2nc3ccc(=[N+](C)C)c([N+](=O)[O-])c-3sc2c1,27.9%
5,O=C1c2ccccc2NC(n2sc3ccccc3c2=O)N1c1ccccc1 (stereo unspecified),99.6%
6,Cc1nc2ccccc2c(/C=C/c2ccccc2)c1C(=O)/C=C/c1ccc(C(F)(F)F)cc1,-98.4% (active)
7,CCOC(=O)c1nc(Nc2ccc(C(C)=O)cc2)sc1C,101%
8,Oc1ccc(Cl)cc1Cc1cc(Cl)cc(Cl)c1O,27.9%
9,COc1nc2ccc(C)cc2cc1-c1nc2c(cnn2-c2ccc(Br)cc2)c(=O)[nH]1,37.6%
10,CC(=O)OC[C@H]1OC(Sc2sc(C(=O)c3ccc(Cl)cc3)c(N)c2-c2nc3ccccc3s2)[C@H](OC(C)=O)[C@@H](OC(C)=O)[C@@H]1OC(C)=O (stereo partly specified),67.4%
11,O=C1NC(=O)C(Cn2cnc3ccccc32)N1 (stereo unspecified),99.8%
12,COc1cc(/C=C/C(=O)/C=C/c2cc(OC)c3c(c2OC)OCO3)c(OC)c2c1OCO2,25.5%
13,COc1c(B(O)O)cc(C)cc1-c1nc2ccc3[nH]ncc3c2c2c1CCCC2,57%
14,CCCCCCN(CCCCCC)c1ccc(/C=C2/SC(=O)NC2=O)c(C)c1,93.4%
15,COC(=O)c1ccc2[nH]c(O)c(C(=Nc3ccc(N(C)C(=O)CN4CCN(C)CC4)cc3)c3ccccc3)c2c1,7.31% (active)
16,CCOC(=O)CC1C(COC(=O)NC)OC(n2cnc3c(NC(=O)Nc4ccccc4)ncnc32)C1O[Si](C)(C)C(C)(C)C (stereo unspecified),25.8%
17,CN1C(=O)N(C)C2Nn3c(s/c(=C\c4ccccc4)c3=O)=NC21 (stereo unspecified),97.8%
18,COc1cc(C(=O)c2cc(C)c3[nH]c4ccc(C)cc4c3c2C)cc(OC)c1OC,26.4%
19,CC(=O)N1CCN(c2ccc(OCC3CO[C@](Cn4ccnc4)(c4ccc(Cl)cc4Cl)O3)cc2)CC1 (stereo partly specified),92.5%

row,Structure (SMILES),growth
1,CN1CCN(Cc2ccc(NC(=O)c3cncc(C#Cc4cnccc4C#N)c3)cc2C(F)(F)F)CC1,66.8%
2,CCOC(=O)/C(C#N)=C\Nc1ccc2ncnc(Nc3ccc(Cl)cc3Cl)c2c1,62.9%
3,Cn1cc(C(=O)c2nc(-c3cn(C)c4ccc(F)cc34)no2)c2cc(F)ccc21,94.1%
4,c1cc(-c2nnc(SSc3ncnc4nc[nH]c34)o2)ccn1,45%
5,CN(C)CC#Cc1ccc2ncc(C#N)c(Nc3ccc(F)c(Cl)c3)c2c1,10.5%
6,C#Cc1cccc(NC(=O)Nc2ccccc2NC(=O)CCl)c1,-84.1% [8.25 µM] (active)
7,COc1ccc2c(c1OC)C(=O)O[C@H]2[C@H]1c2c(cc3c(c2OC)OCO3)CCN1C,95.8%
8,Cc1ccc2c(-c3cc(-c4ccccc4)nc(N)c3C#N)cc(=O)oc2c1,99.3%
9,C[C@]12CC[C@@H]3c4cc(OC(F)F)c(OS(N)(=O)=O)cc4CC[C@H]3[C@@H]1CC[C@@H]2O,44.9%
10,CC(=O)Oc1ccccc1C(=O)N=C1[Se]CCCN1C(=O)c1ccccc1OC(C)=O,20.8%
11,N#Cc1c(-c2ccc(Cl)cc2)nc2c(c(-c3ccccc3)nn2-c2ccccc2)c1-c1ccc(O)cc1,56%
12,CC(=O)c1ccc(Nc2nc(C(C)=O)c(C)s2)cc1,100%
13,O=C(CCCCCCSc1nc(-c2ccccc2)cc(-c2ccccc2)n1)NO,23%
14,Cc1cc(Cl)ccc1NS(=O)(=O)c1ccc(-c2cnc(C3CC3)o2)cc1,27.5%
15,Brc1ccc2[nH]cc(-c3nc(-c4c[nH]c5ccncc45)cs3)c2c1,-95.5% (active)
16,COc1cc(C(=O)/C=C/c2c(Cl)nc3sccn23)cc(OC)c1OC,86.4%
17,N/C(=N\c1nc2ccccc2s1)NC(=O)Nc1cccc2ccccc12,42.1%
18,NC1CCN(c2nc(Nc3cccc(C(F)(F)F)c3)c3c(=O)[nH]ccc3n2)CC1,-70% (active)
19,COc1ccc(/C=N/Nc2cc(=O)[nH]c3ccc(Cl)cc23)cc1,72.7%
